Cell viability, % of control (lower = more cytotoxic), Potency and viability (% of control) data for 18 molecules are collected here from PubChem BioAssay (NCATS).

Test [1] can be described thus: High-throughput drug toxicity screening in the BPDCN cell line Gen2.2 (AID 1224824; call rule not given here;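 also: cells exposed to compounds for 48 h before reading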). As to conditions: Gen2.2 BPDCN cells; at 45.8 µM (top of the series) unless noted. Put shortly:
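CellTiter-Glo luminescence read after 48 h compound exposure at 37 C defines viability; percent activity set with DMSO as 100% and bortezomib (9.2 uM final) as 0%. 500 exponentially growing cells per well, RPMI plus 10% FBS.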

The nature of test [2]: qHTS assay for measurement of the activity of small molecule inhibitors on Zika virus induced Caspase-3 activity in human iPSC derived neural progenitor cells (hNPCs) (AID 1224857). Also: % of control where 0% means no effect; nearly all actives have a fitted effect of over 65% in size. A digest of the protocol:
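Percent inhibition of virus-induced caspase-3/7 luminescence (Caspase-Glo), scaled between uninfected cells and Zika-infected cells. hNPCs received compound 1 hr before ZIKV at 2 FFU/cell, with 6 hours infection at 37 C.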
(In general: qHTS replaces the single test concentration by a dilution series.)

Test [3] in a line: qHTS assay for measurement of the activity of small molecule inhibitors on Zika virus induced Caspase-3 activity in human astrocytoma cells (AID 1224859).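 Also: plate controls were ZIKV-infected untreated cells for no effect and uninfected cells for full effect.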 A digest of the protocol:
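Luminescent caspase-3/7 read-out (30 min reagent, room temperature) in human SNB-19 cells infected 6 h with ZIKV (2 FFU/cell) after 1 h compound pre-incubation; Data were normalised to uninfected and infected wells.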

A short description of test [4]: qHTS Screen of the MIPE 4.0 Collection Against Ewings Sarcoma (RDES) (AID 1259252). Also: nearly all actives have a fitted effect of over 35% in size. Also: potency is read from the fitted curve at half-maximal effect. A digest of the protocol:
(§1)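 Here, cells in 5% FBS RPMI were exposed for two days (48 h) to compound dilutions added four hours after plating. ATP-based CellTiter-Glo luminescence measured viability, normalized to vehicle and no-cell blanks.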

The nature of test [5]: qHTS Screen of the MIPE 4.0 Collection Against Ewings Sarcoma (TC71) (AID 1259253). Also: nearly all actives have a fitted effect of over 40% in size. Also: potency is read from the fitted curve at half-maximal effect. A digest of the protocol:
as §1

A short description of test [6]: qHTS Screen of the MIPE 4.0 Collection Against Ewings Sarcoma (EW8) (AID 1259255). Also: nearly all actives have a fitted effect of over 35% in size. Also: potency is read from the fitted curve at half-maximal effect.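 As to viability: 100% = DMSO-treated cells and 0% = medium-only wells without cells.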 Put shortly:
as §1

Test [7] in a line: qHTS Screen of the MIPE 4.0 Collection Against Ewings Sarcoma (TC32) (AID 1259256). Also: nearly all actives have a fitted effect of over 45% in size. Also: potency is read from the fitted curve at half-maximal effect. A digest of the protocol:
as §1

A short description of test [8]: P-glycoprotein substrates identified in KB-8-5-11 adenocarcinoma cell line, qHTS therapeutic library screen (AID 1346987). Also: nearly all actives have a fitted effect of over 65% in size. Also: potency is read from the fitted curve at half-maximal effect. Put shortly:
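Luminescence from CellTiter-Glo, read 5 min after addition, quantified survival of KB-8-5-11 (P-gp-overexpressing) cells exposed to compounds for 72 h. AC50 was derived from concentration-response curves.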

A short description of test [9]: P-glycoprotein substrates identified in KB-3-1 adenocarcinoma cell line, qHTS therapeutic library screen (AID 1346986). Also: nearly all actives have a fitted effect of over 60% in size.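 Also: potency is read from the fitted curve at half-maximal effect; potency is for cytotoxicity meaning loss of cell viability.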 A digest of the protocol: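 72 h cell-killing screen, 500 cells/well, CellTiter-Glo luminescence. Paired lines KB-3-1/KB-8-5-11; P-gp dependence checked by tariquidar co-treatment and HEK-293 MDR-19 versus empty-vector cells.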
Test [10] is described as follows: High-throughput drug toxicity screening in the BPDCN cell line Cal-1 (AID 1224825; call rule not given here). As to conditions: Cal-1 BPDCN cell viability, qHTS; at 45.8 µM (top of the series) unless noted. A digest of the protocol:
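Viability of the BPDCN line Cal-1 is measured as ATP-based luminescence (CellTiter-Glo) following 48 h incubation with compounds. Percent activity uses DMSO-treated wells as 100% and 9.2 uM bortezomib as 0%.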

“And” between values parts separate entries of the source, which are not always exact repeats. Identical values can stand only once. Results filed as inconclusive are left out. The source made the active and inactive calls. Unless noted, calls follow the shape of the dose curve; as a rule, active = well fitted curve in the direction sought with a large enough effect; inconclusive = small, poorly fitted or top-dose-only effect, or another doubt; inactive = no such curve, though single readings can be large; an effect the other way counts as inactive or inconclusive.

On to `COc1ccc(CCC(=O)c2c(O)cc(O[C@@H]3O[C@H](CO)[C@@H](O)[C@H](O)[C@@H]3O[C@@H]3O[C@@H](C)[C@H](O)[C@@H](O)[C@@H]3O)cc2O)cc1O`, for which the cell viability, % of control (lower = more cytotoxic) in [1] came out at 77%. The Potency result in [2], in test [3] and in test [8] was “inactive” each time. Moreover, the Potency in test [4] is 9.35 µM (active); in test [5], 9.35 µM (active); in test [6], 10.5 µM (active); in test [7] it was 9.35 µM (active).

As to `C[C@H](NC(=O)[C@@H](O)c1cc(F)cc(F)c1)C(=O)N[C@@H]1C(=O)N(C)c2ccccc2-c2ccccc21`, the cell viability, % of control (lower = more cytotoxic) in test [1] came to 165%. Moreover, the Potency entry in test [2], in test [3], in test [4], in [6], in [7] and in test [8] was “inactive” each time. For the same molecule, the Potency in test [5] is 20.9 µM (active).

As to `C[C@@]12C(=O)OC(=O)[C@@]1(C)C1CCC2O1`, the cell viability, % of control (lower = more cytotoxic) in test [1] amounted to 5.4%. Moreover, the Potency entry in [2] and in test [3] was “inactive” in each case. The Potency is 2.64 µM (active) in [4], 4.18 µM (active) in test [5], 2.64 µM (active) in test [6] and 5.26 µM (active) in test [8].

Regarding `Cc1ccc(O)c(C(CCN(C(C)C)C(C)C)c2ccccc2)c1` (configuration not stated), the cell viability, % of control (lower = more cytotoxic) in test [1] turned out to be 239%. In addition, the Potency result in [2], in [3], in [4], in test [5], in test [6] and in test [7] was “inactive” throughout. In addition, the Potency result in test [9] and in test [8] was “inactive” throughout.

With `O=C(C=CC#Cc1cccc(NS(=O)(=O)c2ccccc2)c1)NO`, the cell viability, % of control (lower = more cytotoxic) in test [1] was determined as 4.86%. The Potency result in [2] and in test [3] was “inactive” each time. The Potency is 1.87 µM (active) in test [4], 0.935 µM (active) in [6], 0.833 µM (active) in [7] and 4.69 µM (active) in test [8].

In the case of `Cc1cnc(NC(=O)Nc2cc(Br)c(C)cc2OC[C@@H]2CNCCO2)cn1`, the cell viability, % of control (lower = more cytotoxic) in test [1] is 20.9%. Moreover, the Potency result in test [2] and in test [3] was “inactive” each time. The Potency in test [4] was 2.35 µM (active); in [5] it was 0.59 µM (active); in test [6] it was 0.833 µM (active); in test [7], 0.59 µM (active).

For `CC(=O)OC[C@@H]1O[C@@H](n2ccc(=O)[nH]c2=O)[C@H](OC(C)=O)[C@H]1OC(C)=O`, the cell viability, % of control (lower = more cytotoxic) in [1] turned out to be 154%. Moreover, the Potency result in test [2], in test [3], in test [4], in [5], in test [6] and in test [7] was “inactive” throughout. Besides, the Potency entry in test [8] was “inactive”.

With `CC(=O)O[C@@]12CO[C@H]1C[C@H](O)[C@@]1(C)C(=O)[C@H](O)C3=C(C)[C@@H](OC(=O)C(O)[C@@H](NC(=O)OC(C)(C)C)c4ccccc4)C[C@@](O)([C@@H](OC(=O)c4ccccc4)[C@@H]21)C3(C)C` (some centres not stated), in test [1], the cell viability, % of control (lower = more cytotoxic) was 22.4%. Also, the Potency result in test [2], in test [3], in test [4], in test [5] and in test [6] was “inactive” in each case. The Potency in [8] is 0.0166 µM (active).

For `CC1(C)CC(O)CC(C)(C)N1[O]`, the cell viability, % of control (lower = more cytotoxic) in test [1] is 152%. In addition, the Potency result in [2], in test [3], in test [4], in test [6], in test [7] and in test [8] was “inactive” each time.

On to `COc1ccnc2[nH]cc(C(=O)C(=O)N3CCN(C(=O)c4ccccc4)C[C@@H]3C)c12`, for which the cell viability, % of control (lower = more cytotoxic) in test [1] came out at 172%. Moreover, the Potency result in test [2], in [3], in test [4], in test [6] and in test [8] was “inactive” each time. Further, the Potency was 2.64 µM (active) in [5] and 4.18 µM (active) in [7].

On to `OCCNC1CCCc2c1[nH]c1ccc(-c3ccccc3)cc21` (configuration not stated), for which the cell viability, % of control (lower = more cytotoxic) in test [1] was found to be 1.69%. For the same molecule, in [2], the Potency entry is “inactive”. Also, the Potency was 26.4 µM (active) in test [4]; 20.9 µM (active) in test [5]; 23.5 µM (active) in [6]; 18.7 µM (active) in test [7]; 6.51 µM (active) in test [8].

Take `c1cc(CN2CCCNCCNCCCNCC2)ccc1CN1CCCNCCNCCCNCC1`: the cell viability, % of control (lower = more cytotoxic) in [1] was found to be 133%. In addition, the Potency entry in [2], in [3], in [4], in [5], in test [6] and in [7] was “inactive” in each case. For the same molecule, the Potency result in test [8] is “inactive”.

Consider `Cc1ccc2nc(NCCN)c3ncc(C)n3c2c1`, for which, in test [1], the cell viability, % of control (lower = more cytotoxic) was determined as 2.46%. The Potency entry in test [2] and in [3] was “inactive” each time. In addition, the Potency in test [4] was 6.62 µM (active); in [5] it was 4.18 µM (active); in [6], 9.35 µM (active); in test [9], 5.17 µM (active); in test [8], 4.18 µM (active) and 6.51 µM (active).

`O=C(NC1CC1)c1cccc(-c2ccc3c(NC(=O)C4CC4)n[nH]c3c2)c1`: the cell viability, % of control (lower = more cytotoxic) in test [1] amounted to 224%. In addition, the Potency entry in test [2], in test [3] and in test [8] was “inactive” in each case. Besides, the Potency is 1.32 µM (active) in [4], 1.32 µM (active) in [5], 3.72 µM (active) in test [6] and 1.32 µM (active) in test [7].

Regarding `CCn1c(=O)c2c(nc(C=Cc3ccc(OC)c(OC)c3)n2C)n(CC)c1=O`, the cell viability, % of control (lower = more cytotoxic) in [1] was 193%. Further, the Potency entry in test [2], in [4], in test [5], in test [6], in test [7] and in [8] was “inactive” in each case.

Turning to `CCc1cnn2c(NCc3ccc[n+]([O-])c3)cc(N3CCCC[C@@H]3CCO)nc12`, in [10], the viability (% of control) was determined as 3.16%. Moreover, the Potency entry in test [2] and in [3] was “inactive” throughout. The Potency is 0.0418 µM (active) in test [4]; 0.0264 µM (active) in test [5]; 0.0235 µM (active) in test [6]; 0.0235 µM (active) in test [7]; 0.235 µM (active) in [8].

As to `Nc1ncn([C@@H]2O[C@H](CO)[C@@H](O)[C@@H]2O)c(=O)n1`, the viability (% of control) in test [10] was determined as 5.42%. In addition, the Potency result in test [2] and in test [3] was “inactive” each time. For the same molecule, the Potency in test [4] is 6.62 µM (active); in test [5], 4.18 µM (active); in test [6], 7.43 µM (active); in [8], 11.8 µM (active).

For `CC(C)(C)[N+]([O-])=Cc1ccc(S(=O)(=O)O)cc1S(=O)(=O)O`, the viability (% of control) in test [10] amounted to 111%. The Potency entry in test [2], in test [3], in test [4], in test [5], in test [6] and in [7] was “inactive” in each case. In addition, the Potency entry in [8] is “inactive”.
